A number with no mark means an inactive call. The source made the active and inactive calls.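 How the source made its calls, unless noted: active means compound whose remaining NAD level is above about 45 nM (limit read from the data); inactive means the rest.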
Tests used:
[1] = target: NAD(+) hydrolase SARM1 (Homo sapiens) (UniProt Q6SZW1); test: blocking NAD cleavage by SARM1 SAM-TIR – cell lysate, NAD-Glo luminescence (AID 1508614); details: SAM-TIR HEK293T lysate NADase, at 1 µM, active compounds read high;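 further: higher remaining NAD means stronger inhibition of SARM1 NADase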
[2] = target: Mitogen-activated protein kinase 7 (Homo sapiens) (UniProt Q13164); test: Gal4-ERK5 driven luciferase induction – cell-based, HTS, primary screen (AID 1508626;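 active means luciferase signal above three times the same-plate solvent-only control wells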;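 further: luciferase driven by Gal4-ERK5 fusion binding five Gal4 sites before minimal TATA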); details: HeLa Gal4-ERK5 transactivation, 18 h, at 5 µM, active compounds read high
Mitogen-activated protein kinase 7 (Homo sapiens), sequence (Q13164 whole entry, looked up, the tested form may be a part): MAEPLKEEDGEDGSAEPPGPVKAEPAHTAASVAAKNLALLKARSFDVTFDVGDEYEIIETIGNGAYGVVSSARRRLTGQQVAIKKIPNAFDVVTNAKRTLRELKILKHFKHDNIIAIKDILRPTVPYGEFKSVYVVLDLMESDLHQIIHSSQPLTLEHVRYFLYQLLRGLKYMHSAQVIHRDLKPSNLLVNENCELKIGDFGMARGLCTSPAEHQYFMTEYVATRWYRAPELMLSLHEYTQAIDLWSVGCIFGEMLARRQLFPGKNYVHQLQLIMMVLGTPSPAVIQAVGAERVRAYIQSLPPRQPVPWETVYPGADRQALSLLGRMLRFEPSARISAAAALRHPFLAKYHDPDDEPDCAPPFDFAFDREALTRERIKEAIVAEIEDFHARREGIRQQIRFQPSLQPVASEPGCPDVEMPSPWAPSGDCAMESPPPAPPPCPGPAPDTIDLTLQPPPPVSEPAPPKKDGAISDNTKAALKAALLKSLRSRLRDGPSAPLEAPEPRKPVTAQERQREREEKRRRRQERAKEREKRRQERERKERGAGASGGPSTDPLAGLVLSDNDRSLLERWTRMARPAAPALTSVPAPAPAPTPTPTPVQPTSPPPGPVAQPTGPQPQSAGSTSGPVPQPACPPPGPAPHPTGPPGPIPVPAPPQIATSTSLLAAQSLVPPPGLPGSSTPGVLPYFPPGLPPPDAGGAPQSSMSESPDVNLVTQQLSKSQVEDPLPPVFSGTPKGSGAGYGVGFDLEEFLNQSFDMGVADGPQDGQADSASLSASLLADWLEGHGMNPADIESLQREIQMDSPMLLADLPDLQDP

NAD(+) hydrolase SARM1 (Homo sapiens), sequence (Q6SZW1 whole entry, looked up, the tested form may be a part): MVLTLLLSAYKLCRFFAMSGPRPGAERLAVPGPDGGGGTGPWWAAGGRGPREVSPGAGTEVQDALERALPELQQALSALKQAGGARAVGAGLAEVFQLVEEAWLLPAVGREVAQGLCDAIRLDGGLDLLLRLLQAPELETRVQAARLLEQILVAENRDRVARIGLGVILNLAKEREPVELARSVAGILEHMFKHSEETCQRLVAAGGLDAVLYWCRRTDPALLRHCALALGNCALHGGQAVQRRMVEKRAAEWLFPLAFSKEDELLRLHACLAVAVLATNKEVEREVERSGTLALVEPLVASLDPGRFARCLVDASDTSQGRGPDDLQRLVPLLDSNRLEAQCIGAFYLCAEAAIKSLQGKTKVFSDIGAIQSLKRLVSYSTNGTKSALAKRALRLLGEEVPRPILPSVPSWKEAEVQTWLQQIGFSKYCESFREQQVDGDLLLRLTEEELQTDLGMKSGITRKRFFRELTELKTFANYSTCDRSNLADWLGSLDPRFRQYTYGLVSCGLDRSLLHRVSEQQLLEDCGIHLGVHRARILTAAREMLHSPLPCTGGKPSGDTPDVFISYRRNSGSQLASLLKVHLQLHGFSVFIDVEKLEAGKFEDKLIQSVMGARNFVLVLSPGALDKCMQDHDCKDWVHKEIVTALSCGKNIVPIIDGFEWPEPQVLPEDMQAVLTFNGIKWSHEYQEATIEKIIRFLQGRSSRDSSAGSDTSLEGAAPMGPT

Row | SMILES | remaining NAD [1] | luciferase signal [2]
1 | C[C@@H]1C\C=C/C=C/C=C/C=C/[C@H](O[C@@H]2O[C@H](C)[C@@H](O)[C@H](N)[C@@H]2O)C[C@@H]2O[C@](O)(C[C@@H](O)C[C@@H]3O[C@@H]3/C=C\C(=O)O1)C[C@H](O)[C@H]2C(=O)O | 10 nM | 292 AU
2 | CCCCCCCCCCCCCCCC(=O)OC[C@H](O)[C@H]1OC(=O)C(O)=C1O | 10 nM | –
3 | CC(=O)c1ccc2c(c1)N(CCCN1CCN(CCO)CC1)c1ccccc1S2 | 10 nM | –
4 | NC(=O)[C@@H]1CCCN1C(=O)[C@H](Cc1cnc[nH]1)NC(=O)[C@@H]1CCC(=O)N1 | 10 nM | –
5 | CC(C)CC(NC(=O)C(C)NC(=O)CNC(=O)C(NC=O)C(C)C)C(=O)NC(C)C(=O)NC(C(=O)NC(C(=O)NC(C(=O)NC(Cc1c[nH]c2ccccc12)C(=O)NC(CC(C)C)C(=O)NC(Cc1c[nH]c2ccccc12)C(=O)NC(CC(C)C)C(=O)NC(Cc1c[nH]c2ccccc12)C(=O)NC(CC(C)C)C(=O)NC(Cc1c[nH]c2ccccc12)C(=O)NCCO)C(C)C)C(C)C)C(C)C (configuration not stated) | 10 nM | –
6 | S=C1SCN(Cc2ccccc2)CN1Cc1ccccc1 | 10 nM | –
7 | CC1/C=C/C=C/C=C/C=C/C=C/C=C/C=C/C(OC2O[C@H](C)[C@@H](O)[C@H](N)[C@@H]2O)CC(O)C(C(=O)O)C(O)CC(=O)CC(O)CC(O)CC(O)CC(=O)CCCC(=O)CC(=O)OC1C(C)CC(C)C(O)CC(=O)c1ccc(N)cc1 (some centres not stated) | 10 nM | –
8 | C[C@]12CC[C@@H]3c4ccc(O)cc4CC[C@H]3[C@@H]1C[C@H](O)[C@@H]2O | 48 nM (active) | –
9 | CO/N=C(\C(=O)N[C@@H]1C(=O)N2C(C(=O)O)=C(CSc3nnnn3C)CS[C@H]12)c1csc(N)n1 | 10 nM | –
10 | COc1ccc2nc([S@@](=O)Cc3ncc(C)c(OC)c3C)[nH]c2c1 | 10 nM | –
11 | Cc1ccc2c(Br)cc(Br)c(OC(=O)c3ccccc3)c2n1 | 10 nM | –
12 | CC(=O)N1CCN(c2ccc(OC[C@@H]3CO[C@@](Cn4ccnc4)(c4ccc(Cl)cc4Cl)O3)cc2)CC1 | 10 nM | –
13 | O=C(O)[C@H](O)[C@@H](O)[C@H](O)[C@H](O)CO | 10 nM | –
14 | O=C(O[C@H]1CN2CCC1CC2)N1CCc2ccccc2[C@@H]1c1ccccc1 | 10 nM | –
15 | Oc1ccc(Cl)c2c1CCC2 | 10 nM | –
16 | C=C(C)[C@H]1CC=C(C)CC1 | 10 nM | –
17 | OC[C@H]1O[C@@H](O[C@H]2[C@H](O)[C@@H](O)[C@@H](O)O[C@@H]2CO)[C@H](O)[C@@H](O)[C@H]1O | 10 nM | –
18 | Nc1ncnc(Nc2ccc(Cl)cc2)n1 | 10 nM | –
19 | COc1cc(/C=C/C(=O)N2CCCCCCC2)cc(OC)c1OC | 10 nM | –
20 | CCN[C@@H]1C[C@H](N)[C@@H](O[C@H]2OC(CN)=CC[C@H]2N)[C@H](O)[C@H]1O[C@H]1OC[C@](C)(O)[C@H](NC)[C@H]1O | 10 nM | 56 AU
21 | Cn1c2ncnc-2c(O)n(C)c1=O | 10 nM | –
22 | CO[C@H]1C[C@H](O[C@H]2[C@H](C)O[C@@H](O[C@@H]3/C(C)=C/C[C@@H]4C[C@@H](C[C@]5(C=C[C@H](C)[C@@H](C6CCCCC6)O5)O4)OC(=O)[C@@H]4C=C(C)[C@@H](O)[C@H]5OC/C(=C\C=C\[C@@H]3C)[C@]54O)C[C@@H]2OC)O[C@@H](C)[C@@H]1O | 10 nM | –
23 | OC[C@@H](O)[C@@H](O)CO | 10 nM | –

Row | SMILES | remaining NAD [1] | luciferase signal [2]
24 | O=C(NCc1ccccc1)OCCO | 10 nM | –
25 | C/C=C(\C)C(=O)OC1[C@H](OC(C)=O)C2(CO)C(CC1(C)C)C1=CCC3C4(C)CCC(O[C@@H]5O[C@H](C(=O)O)[C@@H](O[C@@H]6O[C@H](CO)[C@@H](O)[C@H](O)[C@H]6O)[C@H](O)[C@H]5O[C@H]5O[C@H](CO)[C@@H](O)[C@H](O)[C@H]5O)[C@](C)(CO)C4CCC3(C)[C@]1(C)C[C@H]2O (some centres not stated) | 10 nM | –
26 | CC1(C)C2CCC1(CS(=O)(=O)O)C(=O)C2=Cc1ccc(C=C2C(=O)C3(CS(=O)(=O)O)CCC2C3(C)C)cc1 | 10 nM | –
27 | CN(N=O)C(=O)N[C@@H](C=O)[C@@H](O)[C@H](O)[C@H](O)CO | 10 nM | –
28 | Cc1cc2nc3c(=O)[nH]c(=O)nc-3n(C[C@H](O)[C@H](O)[C@H](O)COP(=O)(O)O)c2cc1C | 10 nM | –
29 | CC(=O)O[C@@H]1C[C@@H]2CC[C@@]1(C)C2(C)C | 10 nM | –
30 | CCOC(=S)SSC(=S)OCC | 10 nM | –
31 | Nc1ccc(S(=O)(=O)[O-])cc1.Nc1ccc(S(=O)(=O)[O-])cc1.O.O.O.O.[Zn+2] | 10 nM | –
32 | CCC(=O)OCC(=O)[C@@]1(OC(=O)CC)[C@H](C)C[C@H]2[C@H]3[C@H]([C@@H](O)C[C@@]21C)[C@@]1(C)C=CC(=O)C=C1C[C@H]3Cl | 10 nM | –
33 | CO[C@H]1C[C@H](O[C@@H]2/C(C)=C\C[C@@H]3C[C@@H](C[C@]4(C=C[C@H](C)[C@@H](C(C)C)O4)O3)OC(=O)[C@@H]3C=C(C)[C@@H](O)[C@H]4OC/C(=C/C=C\[C@@H]2C)[C@]43O)O[C@@H](C)[C@H]1O[C@H]1C[C@@H](OC)[C@H](NC(C)=O)[C@H](C)O1 | 10 nM | –
34 | CC/C=C\C/C=C\C/C=C\C/C=C\C/C=C\C/C=C\CCC(=O)OCC (tested in a mixture with another compound) | 10 nM | –
35 | CC(=O)OCC(=O)[C@@]1(O)CC[C@H]2[C@@H]3CCC4=CC(=O)C=C[C@]4(C)[C@@]3(Cl)[C@@H](Cl)C[C@@]21C | 10 nM | –
36 | CCCCCCCCCC[N+](C)(C)Cc1ccccc1 | 10 nM | –
37 | CC1=C2[C@H](/C=C(\C)C(=O)O)CC[C@@H](C)[C@H]2CC1 | – | 68 AU
38 | CC(=O)O[C@@H]1C=C[C@@]2(C)C(C[C@@H](OC(C)=O)[C@@]3(C)C4=CC(=O)O[C@@H](c5ccoc5)[C@]4(C)CCC23)C1(C)C (some centres not stated) | – | 20 AU
39 | C[C@H]1C[C@@H]2[C@H]([C@@H](O)C[C@@]3(C)[C@H]2CC[C@]3(O)C(=O)COC(=O)CCC(=O)O)[C@@]2(C)C=CC(=O)C=C12 | 10 nM | 72 AU
40 | C[C@H]1[C@@H](O)O[C@@H]2O[C@@]3(C)CC[C@H]4[C@H](C)CC[C@@H]1[C@@]24OO3 | – | 52 AU
41 | CC(=O)Oc1ccc2c(c1)CC[C@@H]1[C@@H]2CC[C@]2(C)[C@@H](OC(C)=O)CC[C@@H]12 | – | 8 AU
42 | CC(=O)[C@H]1CC[C@H]2[C@@H]3CC=C4C[C@@H](OC(=O)CCC(=O)O)CC[C@]4(C)[C@H]3CC[C@]12C | 10 nM | 52 AU
43 | CC1CCC2(OC1)OC1CC3C4CCC5C[C@@H](O)CCC5(C)C4=CCC3(C)C1C2C (some centres not stated) | – | 644 AU (active)
44 | Cn1nnnc1SCC1=C(C(=O)O)N2C(=O)[C@@H](NC(=O)[C@H](OC=O)c3ccccc3)[C@H]2SC1 | 10 nM | 16 AU
45 | Oc1ccc2c(c1)OC[C@]1(O)Cc3cc(O)c(O)cc3[C@H]21 | – | 28 AU
46 | CN[C@@H]1[C@@H](O)[C@@H](O[C@@H]2[C@@H](O)[C@H](O[C@H]3OC(CN)=CC[C@H]3N)[C@@H](N)C[C@H]2N)OC[C@]1(C)O | 10 nM | 48 AU

Row | SMILES | remaining NAD [1] | luciferase signal [2]
47 | CC(=O)[C@@]12O[C@](C)(c3ccccc3)O[C@@H]1C[C@H]1[C@@H]3CCC4=CC(=O)CC[C@]4(C)[C@H]3CC[C@@]12C | 10 nM | 76 AU
48 | C=CCCCCCCCCCCCC(O)CC(O)CO (configuration not stated) | – | 220 AU (active)
49 | C=CCCCCCCCCCCCC(O)CC(O)COC(C)=O (configuration not stated) | – | 48 AU
50 | C[C@]12C=CC(=O)C=C1CC[C@@H]1[C@@H]2[C@@H](O)C[C@@]2(C)[C@H]1CC[C@]2(O)C(=O)COP(=O)(O)O | 10 nM | 96 AU
51 | CC[C@H]1OC(=O)C[C@@H](O)[C@H](C)[C@@H](O[C@@H]2O[C@H](C)[C@@H](O)[C@H](N(C)C)[C@H]2O)[C@@H](CCN2C[C@H](C)C[C@H](C)C2)C[C@@H](C)C(=O)/C=C/C(C)=C/[C@@H]1CO[C@@H]1O[C@H](C)[C@@H](O)[C@@H](OC)[C@H]1OC | 10 nM | 36 AU
52 | C[C@H](CCC(=O)O)[C@H]1CC[C@H]2[C@@H]3CC[C@@H]4CCCC[C@]4(C)[C@H]3CC[C@]12C | – | 36 AU
53 | CC1(C)S[C@@H]2[C@H](N3C(=O)[C@@H](c4ccccc4)NC3(C)C)C(=O)N2[C@H]1C(=O)O | 10 nM | 40 AU
54 | O=C(O)/C=C/c1ccccc1 | – | 52 AU
55 | CO/N=C(/C(=O)N[C@@H]1C(=O)N2C(C(=O)OCOC(=O)C(C)(C)C)=C(/C=C\c3scnc3C)CS[C@H]12)c1csc(N)n1 | – | 132 AU
56 | COc1ccc(/C=C/C(=O)c2ccc(O)cc2O)cc1OC | – | 60 AU
57 | CC(C)CCC[C@@H](C)[C@H]1CC[C@H]2[C@@H]3CC[C@H]4C[C@H](O)CC[C@]4(C)[C@H]3CC[C@]12C | – | 140 AU
58 | CCCCCCCCCCCC[C@@H](C(=O)O)[C@H](C)C(=O)O | – | 32 AU
59 | C=C[C@](C)(O)CCC=C(C)C | – | 36 AU
60 | CO[C@H]1C[C@@H]2CC[C@@H](C)[C@@](O)(O2)C(=O)C(=O)N2CCCC[C@H]2C(=O)O[C@H]([C@H](C)C[C@@H]2CC[C@@H](O)[C@H](OC)C2)CC(=O)[C@H](C)/C=C(\C)[C@@H](O)[C@@H](OC)C(=O)[C@H](C)C[C@H](C)\C=C/C=C/C=C/1C | 10 nM | 64 AU
61 | C[C@]12CC[C@@H]3c4ccc(OC(=O)c5ccccc5)cc4CC[C@H]3[C@@H]1CC[C@@H]2O | 10 nM | 56 AU
62 | CC(=O)O[C@H]1CC[C@@]2(C)C(=CC[C@H]3[C@@H]4CC[C@H]([C@H](C)CCCC(C)C)[C@@]4(C)CC[C@@H]32)C1 | – | 56 AU
63 | CC(=O)OCC(=O)[C@@]1(O)[C@@H](C)C[C@H]2[C@@H]3CCC4=CC(=O)C=C[C@]4(C)[C@@]3(F)[C@@H](O)C[C@@]21C | 10 nM | 132 AU
64 | C=C1CC[C@@]2(OC1)O[C@H]1C[C@H]3[C@@H]4CC=C5C[C@@H](O)C[C@@H](O)[C@]5(C)[C@H]4CC[C@]3(C)[C@H]1[C@@H]2C | – | 84 AU
65 | O=C(O)C1=C(CSc2nnnn2CS(=O)(=O)O)CS[C@@H]2[C@H](NC(=O)[C@H](O)c3ccccc3)C(=O)N12 | 10 nM | 84 AU
66 | CN[C@@H]1[C@H](O[C@H]2[C@H](O[C@H]3[C@H](O)[C@@H](O)[C@H](N=C(N)N)[C@@H](O)[C@@H]3N=C(N)N)O[C@@H](C)[C@]2(O)C=O)O[C@@H](CO)[C@H](O)[C@H]1O | 10 nM | 80 AU
67 | COC(=O)CC[C@@H](C)[C@H]1CC[C@H]2[C@@H]3CC[C@@H]4C[C@H](O)CC[C@]4(C)[C@H]3C[C@H](O)[C@]12C | – | 108 AU

— PubChem BioAssay
